Results from PubChem BioAssay AID1159580 (chemical genetic matrix, 2015).
Screen size: about 5,500 compounds; about 2,000 (36%) were called active. About 18% were inconclusive and are not listed. Rule as the data show it: active = normalized growth mostly below about 0.91 (no sharp cut-off); inconclusive = no clear call, values can overlap the other calls; inactive = mostly above about 0.92. This is one part of the list.

Test: chemical genetic growth profiling, strain panel (AID 1159580);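 also: tested at 20 µM; growth read once vehicle control cultures reached saturation at 30 °C; 1 = growth at the plate median or of vehicle wells; lower values mean less growth of the strain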
Settings: growth OD

Measured: normalized growth

O=C(O[C@@H]1Cc2c(O)cc(O)cc2O[C@@H]1c1cc(O)c(=O)c2c(O)c(O)cc([C@H]3Oc4cc(O)cc(O)c4C[C@H]3O)c2c1)c1cc(O)c(O)c(O)c1
inactive: S. cerevisiae deletion strains, locus YJR066W, strain TOR1, active compounds read low 0.969 | S. cerevisiae deletion strains, locus YKL009W, strain mrt4, active compounds read low 1.05 | S. cerevisiae deletion strains, locus YKL068W, active compounds read low 1.04 | S. cerevisiae deletion strains, locus YKL085W, strain MDH1 (second series), active compounds read low 1.03 | S. cerevisiae deletion strains, locus YKL085W, strain MDH1, active compounds read low 1.03 | S. cerevisiae deletion strains, locus YKR026C, strain gcn3, active compounds read low 0.988 | S. cerevisiae deletion strains, locus YKR091W, strain srl3, active compounds read low 0.944 | S. cerevisiae deletion strains, locus YLR102C, strain apc9, active compounds read low 1.02 | S. cerevisiae deletion strains, locus YLR113W, strain HOG1, active compounds read low 1.11 | S. cerevisiae deletion strains, locus YML032C, strain rad52, active compounds read low 0.968 | S. cerevisiae deletion strains, locus YML124C, strain tub3, active compounds read low 0.949 | S. cerevisiae deletion strains, locus YMR078C, strain ctf18, active compounds read low 1.01 | S. cerevisiae deletion strains, locus YMR125W, strain sto1, active compounds read low 1.04 | S. cerevisiae deletion strains, locus YNL183C, strain NPR1, active compounds read low 0.963 | S. cerevisiae deletion strains, locus YNL250W, strain rad50, active compounds read low 1.05 | S. cerevisiae deletion strains, locus YNL271C, strain bni1, active compounds read low 1 | S. cerevisiae deletion strains, locus YNL298W, strain CLA4, active compounds read low 0.998 | S. cerevisiae deletion strains, locus YNL307C, strain MCK1, active compounds read low 1.01 | S. cerevisiae deletion strains, locus YNL322C, strain KRE1 (second series), active compounds read low 0.941 | S. cerevisiae deletion strains, locus YNR049C, strain mso1, active compounds read low 0.945 | S. cerevisiae deletion strains, locus YOL012C, strain htz1 0.255 | S. cerevisiae deletion strains, locus YOR136W, strain idh2, active compounds read low 0.929 | S. cerevisiae deletion strains, locus YOR144C, strain elg1, active compounds read low 0.943 | S. cerevisiae deletion strains, locus YOR231W, strain MKK1, active compounds read low 1.02 | S. cerevisiae deletion strains, locus YOR316C, strain cot1, active compounds read low 1.02 | S. cerevisiae deletion strains, locus YPL256C, strain CLN2, active compounds read low 1.06 | S. cerevisiae deletion strains, locus YPR119W, strain clb2, active compounds read low 1.02 | S. cerevisiae deletion strains, locus YPR141C, strain kar3, active compounds read low 1.03 | S. cerevisiae deletion strains, locus YPR163C, strain tif3, active compounds read low 0.974
active: S. cerevisiae deletion strains, locus YKL160W, strain elf1, active compounds read low 0.709 | S. cerevisiae deletion strains, locus YKL190W, strain CNB1, active compounds read low 0.211 | S. cerevisiae deletion strains, locus YKR001C, strain vps1, active compounds read low 0.809 | S. cerevisiae deletion strains, locus YLL001W, strain dnm1, active compounds read low 0.658 | S. cerevisiae deletion strains, locus YLL026W, active compounds read low 0.719 | S. cerevisiae deletion strains, locus YLL041C, strain sdh2, active compounds read low 0.79 | S. cerevisiae deletion strains, locus YLR027C, strain aat2, active compounds read low 0.495 | S. cerevisiae deletion strains, locus YLR039C, strain RIC1, active compounds read low 0.271 | S. cerevisiae deletion strains, locus YLR058C, strain SHM2, active compounds read low 0.219 | S. cerevisiae deletion strains, locus YLR221C, strain rsa3, active compounds read low 0.699 | S. cerevisiae deletion strains, locus YLR258W, strain gsy2, active compounds read low 0.638 | S. cerevisiae deletion strains, locus YLR262C, strain YPT6 (second series), active compounds read low 0.524 | S. cerevisiae deletion strains, locus YLR262C, strain YPT6, active compounds read low 0.552 | S. cerevisiae deletion strains, locus YLR268W, strain sec22, active compounds read low 0.644 | S. cerevisiae deletion strains, locus YLR320W, strain mms22, active compounds read low 0.635 | S. cerevisiae deletion strains, locus YLR330W, strain CHS5, active compounds read low 0.791 | S. cerevisiae deletion strains, locus YLR342W, strain FKS1, active compounds read low 0.423 | S. cerevisiae deletion strains, locus YLR357W, strain rsc2, active compounds read low 0.624 | S. cerevisiae deletion strains, locus YLR370C, strain arc18, active compounds read low 0.593 | S. cerevisiae deletion strains, locus YLR371W, strain rom2, active compounds read low 0.661 | S. cerevisiae deletion strains, locus YLR384C, strain iki3, active compounds read low 0.784 | S. cerevisiae deletion strains, locus YLR418C, strain cdc73, active compounds read low 0.505 | S. cerevisiae deletion strains, locus YML016C, strain PPZ1, active compounds read low 0.111 | S. cerevisiae deletion strains, locus YML120C, strain ndi1, active compounds read low 0.727 | S. cerevisiae deletion strains, locus YMR058W, strain fet3, active compounds read low 0.0992 | S. cerevisiae deletion strains, locus YMR129W, active compounds read low 0.789 | S. cerevisiae deletion strains, locus YMR205C, strain PFK2, active compounds read low 0.416 | S. cerevisiae deletion strains, locus YMR223W, strain ubp8, active compounds read low 0.844 | S. cerevisiae deletion strains, locus YMR231W, strain pep5, active compounds read low 0.229 | S. cerevisiae deletion strains, locus YMR263W, strain SAP30, active compounds read low 0.743 | S. cerevisiae deletion strains, locus YMR307W, strain GAS1, active compounds read low 0.426 | S. cerevisiae deletion strains, locus YNL067W, strain RPL9B, active compounds read low 0.547 | S. cerevisiae deletion strains, locus YNL071W, strain lat1, active compounds read low 0.747 | S. cerevisiae deletion strains, locus YNL209W, strain ssb2, active compounds read low 0.141 | S. cerevisiae deletion strains, locus YNL233W, strain BNI4, active compounds read low 0.623 | S. cerevisiae deletion strains, locus YNL248C, strain rpa49, active compounds read low 0.862 | S. cerevisiae deletion strains, locus YNL322C, strain KRE1, active compounds read low 0.243 | S. cerevisiae deletion strains, locus YNR052C, strain pop2, active compounds read low 0.754 | S. cerevisiae deletion strains, locus YOL147C, strain pex11, active compounds read low 0.862 | S. cerevisiae deletion strains, locus YOR001W, strain rrp6, active compounds read low 0.736 | S. cerevisiae deletion strains, locus YOR061W, strain CKA2, active compounds read low 0.441 | S. cerevisiae deletion strains, locus YOR069W, strain VPS5, active compounds read low 0.503 | S. cerevisiae deletion strains, locus YOR070C, strain gyp1, active compounds read low 0.569 | S. cerevisiae deletion strains, locus YOR080W, strain dia2, active compounds read low 0.253 | S. cerevisiae deletion strains, locus YOR083W, strain WHI5, active compounds read low 0.541 | S. cerevisiae deletion strains, locus YOR106W, strain vam3, active compounds read low 0.143 | S. cerevisiae deletion strains, locus YOR184W, strain ser1, active compounds read low 0.649 | S. cerevisiae deletion strains, locus YOR265W, strain rbl2, active compounds read low 0.699 | S. cerevisiae deletion strains, locus YOR270C, strain vph1, active compounds read low 0.255 | S. cerevisiae deletion strains, locus YOR290C, strain snf2, active compounds read low 0.487 | S. cerevisiae deletion strains, locus YPL051W, strain arl3, active compounds read low 0.279 | S. cerevisiae deletion strains, locus YPL078C, strain atp4, active compounds read low 0.731 | S. cerevisiae deletion strains, locus YPL106C, strain sse1, active compounds read low 0.66 | S. cerevisiae deletion strains, locus YPL240C, strain hsp82, active compounds read low 0.779 | S. cerevisiae deletion strains, locus YPL241C, strain CIN2, active compounds read low 0.509 | S. cerevisiae deletion strains, locus YPR167C, strain met16, active compounds read low 0.918 | S. cerevisiae deletion strains, strain wtn01, active compounds read low 0.679 | S. cerevisiae strains, strain wild type, active compounds read low 0.0985
